This is part of a sample that, as a whole, favours compounds with a hit. Of some 83,000 tested, about 20% had one in any assay.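 Interpretation: 100, growth as untreated; towards 0, rising growth inhibition; 0, no net growth; 0 to -100, cell death. Compounds scoring below 10 were considered active.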 Calls of active or inactive are those of the source.
What was measured:
Experiment in all cases: NCI-60 one-dose screen, 48 h (100 = growth as untreated, 0 = no growth, -100 = all killed)
Conditions in all cases: 10 µM unless noted
[1] = test system: NCI-H23 lung
[2] = test system: NCI-H226 lung
[3] = test system: NCI-H322M lung
[4] = test system: HOP-62 NSCLC
[5] = test system: NCI-H460 lung
[6] = test system: HOP-92 NSCLC
[7] = test system: NCI-H522 lung
[8] = test system: A549/ATCC NSCLC
[9] = test system: 786-0 renal
[10] = test system: COLO 205 colon
[11] = test system: DU-145 prostate
[12] = test system: K-562 leukemia
[13] = test system: MALME-3M melanoma
[14] = test system: MDA-MB-231 breast
[15] = test system: RXF 393 renal
[16] = test system: SF-268 CNS
[17] = test system: SF-295 CNS
[18] = test system: SF-539 CNS
[19] = test system: UACC-257 melanoma
[20] = test system: M14 melanoma

Measured: growth

COc1cc2c(cc1[N+](=O)[O-])-c1ccc([N+](=O)[O-])cc1/C2=N\O
inactive: [1] 88.2% | [2] 66% | [3] 113% | [4] 110% | [5] 84% | [6] 100% | [7] 51.2% | [8] 83.5% | [9] 79.6% | [10] 79.6% | [11] 120% | [12] 88.7% | [13] 116% | [14] 87.4% | [15] 79.8% | [16] 89.6% | [17] 77.2% | [18] 84.9% | [19] 97.9% | [20] 93.9%

O=C1Nc2cc(-c3ccncc3)ccc2/C1=C/c1ccc[nH]1
inactive: [1] 58.5% | [2] 78.5% | [3] 84% | [4] 105% | [5] 98.9% | [6] 104% | [7] 75.2% | [8] 101% | [9] 102% | [10] 112% | [11] 88.1% | [12] 98.3% | [13] 65.8% | [14] 65.2% | [15] 93.1% | [16] 94.5% | [17] 102% | [18] 91.9% | [19] 114% | [20] 91.9%

CC(C)C1C2=C(NCCN1C(=O)Cc1ccccc1)C(C)(C)N(Cc1ccccc1)C2=O (stereo not given)
inactive: [1] 97.4% | [2] 104% | [3] 99.2% | [4] 91.9% | [5] 104% | [6] 93.6% | [7] 93.6% | [8] 100% | [9] 97.3% | [10] 100% | [11] 104% | [12] 96.5% | [13] 98.3% | [14] 98.2% | [15] 98.3% | [16] 102% | [17] 99.5% | [18] 107% | [19] 96.7% | [20] 103%

CCOc1cc(CNc2ccc(N3CCOCC3)c(C(=O)O)c2)ccc1OC
inactive: [1] 100% | [2] 93.4% | [3] 94.8% | [4] 103% | [5] 102% | [6] 110% | [7] 99.3% | [8] 93% | [9] 112% | [10] 104% | [11] 101% | [12] 101% | [13] 105% | [14] 92.3% | [15] 99.3% | [16] 97.8% | [17] 104% | [18] 104% | [19] 93.9% | [20] 96.5%

Cc1ccccc1CNc1ccc(N2CCOCC2)cc1
inactive: [1] 99.1% | [2] 107% | [3] 98.3% | [4] 117% | [5] 112% | [6] 115% | [7] 101% | [8] 103% | [9] 107% | [10] 108% | [11] 102% | [12] 101% | [13] 102% | [14] 101% | [15] 114% | [16] 93.4% | [17] 99.2% | [18] 111% | [19] 103% | [20] 100%

CC(C)NC(=O)N1C(=O)CCC1NNC(=O)c1ccc([N+](=O)[O-])cc1 (stereo not given)
inactive: [1] 89.8% | [2] 104% | [3] 96.3% | [4] 106% | [5] 121% | [6] 109% | [7] 93.1% | [8] 104% | [9] 98.5% | [10] 112% | [11] 103% | [12] 98.6% | [13] 101% | [14] 108% | [15] 123% | [16] 100% | [17] 105% | [18] 97.7% | [19] 111% | [20] 100%

COc1ccc(/C(C)=N/NC(=O)CSc2nc3ccccc3c(=O)n2Cc2ccc(S(N)(=O)=O)cc2)c(OC)c1
inactive: [1] 101% | [2] 93.9% | [3] 94.8% | [4] 100% | [5] 102% | [6] 112% | [7] 96% | [8] 102% | [9] 105% | [10] 118% | [11] 108% | [12] 94.9% | [13] 102% | [14] 96.2% | [15] 102% | [16] 91.8% | [17] 98.7% | [18] 100% | [19] 107% | [20] 104%

O=C(CSc1nc2sc3c(c2c(=O)n1Cc1ccccc1)CCCC3)N1CCN(c2ccccc2)CC1
inactive: [1] 90.9% | [2] 94.6% | [3] 89.4% | [4] 88.3% | [5] 103% | [6] 103% | [7] 81.1% | [8] 73% | [9] 103% | [10] 112% | [11] 103% | [12] 99.4% | [13] 109% | [14] 101% | [15] 105% | [16] 93.9% | [17] 101% | [18] 103% | [19] 85.7% | [20] 97.2%

N#Cc1c(Nc2ccccc2)nn2cc(-c3nc4ccccc4s3)c(N)nc12
inactive: [1] 60.3% | [2] 65.6% | [3] 86.2% | [4] 92.9% | [5] 61.8% | [6] 80.6% | [7] 72.8% | [8] 80.6% | [9] 76.3% | [10] 114% | [11] 66% | [12] 74.8% | [13] 40.4% | [14] 72.5% | [15] 87.8% | [16] 70% | [17] 99% | [18] 58% | [19] 83.7% | [20] 58.8%

COc1cc2oc(-c3cccc(C(=O)Nc4ccc(Cl)cc4)c3)cc(=O)c2c(OC)c1OC
inactive: [1] 44.3% | [2] 36.5% | [3] 37% | [4] 12.8% | [5] 20.1% | [7] 25.2% | [8] 23.6% | [9] 12% | [10] 18% | [11] 42.4% | [12] 16% | [13] 14.2% | [16] 48.3% | [18] 35.2%
active: [6] -2.18% | [14] -3.1% | [15] -29% | [17] -41.6% | [19] -7.18% | [20] -18%

CCCCN(CCCC)CCc1c(C)cc(C)c(CCN(CCCC)CCCC)c1O
inactive: [2] 26.8% | [3] 35.5% | [4] 62.4% | [8] 41.5% | [9] 41.1% | [10] 20% | [11] 52.9% | [12] 21.2% | [14] 48.3% | [15] 40.1% | [16] 49.5% | [17] 31.3% | [18] 67.6% | [20] 38.8%
active: [1] 4.18% | [5] 7.59% | [6] -11.3% | [7] -6.82% | [13] -15.9% | [19] 7.47%

CCCCCN1C=C/C(=C\C(=O)N(C)c2ccc(Br)cc2)c2ccccc21
inactive: [1] 87.3% | [2] 86.3% | [3] 98.8% | [4] 94.5% | [5] 105% | [6] 82.7% | [7] 82.1% | [8] 95.2% | [9] 98% | [10] 108% | [11] 104% | [12] 76.5% | [13] 96.9% | [14] 101% | [15] 92.9% | [16] 96.2% | [17] 99.2% | [18] 102% | [19] 95.1% | [20] 104%

CC(C)(C)OC(=O)N1CCN(c2ccc(N)cc2)C(=O)C1
inactive: [1] 97.7% | [2] 100% | [3] 107% | [4] 106% | [5] 111% | [6] 127% | [7] 107% | [8] 104% | [9] 100% | [10] 113% | [11] 115% | [12] 99.9% | [13] 106% | [14] 98.8% | [15] 110% | [16] 103% | [17] 98.2% | [18] 107% | [19] 107% | [20] 101%

O=C(Nc1cccc(C2=NCCN2)c1)c1ccc(OCCCOc2ccc(C(=O)Nc3cccc(C4=NCCN4)c3)cc2)cc1
inactive: [2] 52.8% | [4] 57.4% | [6] 18.8% | [9] 58.1% | [12] 27.2% | [16] 25.9% | [17] 52.1% | [20] 30.4%
active: [1] 1.27% | [3] -0.261% | [5] 6.54% | [7] -18.6% | [8] -55.3% | [10] -18.7% | [11] 9.35% | [13] -82% | [14] -10.5% | [15] -19.9% | [18] -43.7% | [19] -11%

O=C1CCC(NC(=S)Nc2ccccc2)N1 (stereo not given)
inactive: [1] 91.2% | [2] 103% | [3] 99.5% | [4] 109% | [5] 115% | [6] 102% | [7] 92.8% | [8] 101% | [9] 105% | [10] 120% | [11] 112% | [12] 97.5% | [13] 99.6% | [14] 109% | [15] 117% | [16] 104% | [17] 110% | [18] 105% | [19] 104% | [20] 110%
